Rows were chosen to be rich in hits. Some 7.1% of all compounds tested hit in one or more screens of this group.
SW480 rerep: DNA re-replication induction in SW480 cells. SW480 DNA re-replication, Hoechst DNA content imaging, 48 h. Potency, µM (titrated, usually from 46.1 µM), without a hit: at the top dose re-replication activation, usual class: activators. actives 1.8% (n = 340,000). AID 624297; further: potency means the concentration at half of the fitted maximal effect; % of control where 0% means no effect; nearly all actives have a fitted effect of over 55% in size
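Quantitative HTS format with DMSO vehicle controls; 48 hr drug incubation at 37 C, then 40 min Hoechst staining and scanning imager measurement at 405 nm excitation.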
S2 tox: reduces viability in counter-screen for ATXN expression inhibitors; S2 cells (HEK-293 line with an ATXN2-luciferase reporter) viability, CellTiter-Fluor protease fluorescence, 24 h; Potency, µM (titrated, usually from 56.7 µM), hits mostly cytotoxic; actives 0.49% (n = 400,000); AID 651635; further: potency means the concentration at half of the fitted maximal effect; nearly all actives have a fitted effect of over 40% in size
IL-1B inflam inh: blocks inflammasome-driven IL-1 beta release | THP-1 LPS/ATP IL-1B secretion, AlphaLISA, 16 h; active compounds read low | activity change, % at 57.5 µM | actives 4.7% (n = 360,000) | AID 743279; in the data active means activity change below about -50%; inconclusive means mostly about -30% to -49%; further: on the % scale 0 is the no-effect control and ±100 the full control effect
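Secreted IL-1B measured by AlphaLISA bead assay after 16 h compound exposure of THP-1 cells; compounds (final up to 57.5 uM) added 1 h before LPS (250 ng/mL) and ATP (1.25 mM) stimulation; lower signal means less secretion.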
ATXN2 expr inh: reduces ATXN2 reporter expression in HEK-293 cells. Potency, µM (highest dose often 57 µM), for the others: top-dose activity change, negative = inhibition, actives largely listed as inhibitors. HEK-293 ATXN2-luciferase reporter, luminescence, 24 h. actives 0.72% (n = 360,000); further: potency means the concentration at half of the fitted maximal effect; on the % scale 0 is the no-effect control and ±100 the full control effect; nearly all actives have a fitted effect of over 55% in size
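qHTS (up to 57 uM final) was run with 24 h compound exposure of reporter cells at 37 °C. Each well was multiplexed: SteadyGlo luminescence measured ATXN2-luciferase expression after a fluorogenic Gly-Phe-AFC viability readout (25 uM final).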
PINK1 modulator: changes PINK1 expression. PINK1 immunofluorescence, high-content cytometry, 24 h. Potency, µM (series often up to 76.6 µM), for the others: at the top dose activation (PINK1 increase), usual class: activators. AID 624263. actives 0.2% (n = 410,000); active means well fitted activation curve with a large enough effect; inconclusive means small, poorly fitted or top-dose-only effect; cell line not stated here; further: potency means the concentration at half of the fitted maximal effect; % of control where 0% means no effect; nearly all actives have a fitted effect of over 65% in size
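Stable cell line, 250 cells/well, 12 h attachment; compounds pinned at 5 concentrations, 24 h; CCCP control. Fixed with nuclear dye, primary antibodies 12 h at 10 degrees C, secondary plus cell stain; laser-scanning cytometer read.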
MCF10A rereplic: inducers of DNA re-replication in MCF 10A breast cells. MCF 10A DNA re-replication, Hoechst nuclear intensity, 48 h. Potency, µM (titrated, usually from 46.1 µM), for the others: at the highest dose activity, positive = re-replication, hits mostly activators. actives 2.9% (n = 350,000); further: potency means the concentration at half of the fitted maximal effect; % of control where 0% means no effect; nearly all actives have a fitted effect of over 50% in size
Active calls of the source: *; [ ] = remark or other dose. Unless noted, the call rests on the fitted dose curve; in most records, active means well fitted curve in the direction sought with a large enough effect; inconclusive means small, poorly fitted or top-dose-only effect, or another doubt; inactive means no such curve, though single readings can be large; an effect the other way counts as inactive or inconclusive.

Screening COc1ccc(/C=C/C(=O)c2cc3cccc(OC)c3oc2=O)cc1 returned SW480 rerep inconclusive, S2 tox inconclusive, IL-1B inflam inh -18.8, ATXN2 expr inh inconclusive, PINK1 modulator -0.1% and MCF10A rereplic inconclusive.
Screening NCCCCc1ccc2ccc3cccc4ccc1c2c34 returned SW480 rerep 27.4%, S2 tox inactive, IL-1B inflam inh -28.2, ATXN2 expr inh -5.8%, PINK1 modulator -2.5% and MCF10A rereplic inconclusive.
`COc1ccc(NC(=O)C(=O)NCCC2CCCCN2S(=O)(=O)c2cccs2)cc1` (centres undefined) gave SW480 rerep 4.47µM*, S2 tox inconclusive, IL-1B inflam inh -27.2, ATXN2 expr inh inconclusive, PINK1 modulator -0.8% and MCF10A rereplic 2.06µM*.
`O=C(NC1CC1(c1ccccc1)c1ccccc1)c1ccccc1` (centres undefined) gave SW480 rerep 13.3%, S2 tox inactive, IL-1B inflam inh -16.9, ATXN2 expr inh 2.7%, PINK1 modulator 6.6% and MCF10A rereplic 15.8%.
For COc1ccc(-c2csc(NC(=O)C3CC(=O)N(Cc4ccco4)C3)n2)cc1 (centres undefined) the results were SW480 rerep -0.3%, S2 tox inactive, IL-1B inflam inh -60.7*, ATXN2 expr inh -27.6%, PINK1 modulator 1.9% and MCF10A rereplic 5.3%.
`Cc1c(CN2CCN(CC(C)(C)C)C(CCO)C2)[nH]c2ccccc12` (centres undefined) gave SW480 rerep 1.1%, S2 tox inactive, IL-1B inflam inh 22.1, PINK1 modulator 6.9% and MCF10A rereplic 15.4%.
For CCn1c(=O)n(CC)c2cc(N3CCCC3)c(NC(=O)c3ccccc3OC)cc21 the results were SW480 rerep 17.2%, S2 tox inconclusive, IL-1B inflam inh -52.7*, ATXN2 expr inh -28.3%, PINK1 modulator -1.3% and MCF10A rereplic 18.6%.
`COc1ccc(CN2CCN(Cc3c[nH]c4ccccc34)CC2)cc1OC` gave S2 tox inactive, IL-1B inflam inh -25.2 and PINK1 modulator 0.2%.
For NS(=O)(=O)c1cccc(NC(=O)/C=C/c2cccs2)c1 the results were SW480 rerep -3.3%, S2 tox inactive, IL-1B inflam inh -23.7, ATXN2 expr inh 21.4%, PINK1 modulator 0.9% and MCF10A rereplic -0.7%.
Screening COC(=O)CC(=O)CSc1nc2c(cc1C#N)CCCCC2 returned SW480 rerep -9.1%, S2 tox inactive, IL-1B inflam inh 17.4, ATXN2 expr inh 19.4% and MCF10A rereplic inconclusive.
Screening CC(=O)O[C@H]1CC(C)(C)C(=C=C/C(C)=C/C=C/C(C)=C/C=C/C=C(C)/C=C/C=C(\C)C(=O)C[C@@]23O[C@]2(C)C[C@@H](O)CC3(C)C)[C@](C)(O)C1 returned SW480 rerep inconclusive, S2 tox inconclusive, IL-1B inflam inh -63.3*, ATXN2 expr inh inconclusive, PINK1 modulator 3.4% and MCF10A rereplic inconclusive.
`Cc1ccc2cc3c(nc2c1)OCC3` gave SW480 rerep 8.2µM*, S2 tox inactive, IL-1B inflam inh -16.0, ATXN2 expr inh 14.9%, PINK1 modulator 2.4% and MCF10A rereplic -5.3%.
Screening Cc1cc2oc3c(c(=O)c2cc1C)C(c1cccc(Br)c1)N(Cc1ccco1)C3=O (centres undefined) returned SW480 rerep -18.7%, S2 tox inconclusive, IL-1B inflam inh -1.6, ATXN2 expr inh inconclusive, PINK1 modulator 7.1% and MCF10A rereplic 10µM*.
`COCCn1c(N)c(C(=O)NCc2cccs2)c2nc3ccccc3nc21` gave SW480 rerep inconclusive, IL-1B inflam inh inconclusive, ATXN2 expr inh 0.0%, PINK1 modulator -9.0%[38.3 µM] and MCF10A rereplic 8.2µM*.
For COc1ccccc1OCC(=O)NNC(=O)Nc1ccc(Cl)cc1 the results were SW480 rerep 18.4µM*, S2 tox inactive, IL-1B inflam inh 20.5, ATXN2 expr inh -3.5%, PINK1 modulator 2.7% and MCF10A rereplic 23.1µM*.
Screening CCCCN(CC)CCCNC(=O)c1cc2c(=O)[nH]c3ccccc3c2s1 returned SW480 rerep 5.1%, S2 tox inactive, IL-1B inflam inh -73.2*, ATXN2 expr inh 1.6%, PINK1 modulator -0.7% and MCF10A rereplic -1.3%.
Screening Cc1cc(C)n(CCC(=O)N/N=C/c2ccc(Br)c([N+](=O)[O-])c2)n1 returned SW480 rerep -0.8%, S2 tox inactive, IL-1B inflam inh -92.8*, ATXN2 expr inh -2.7%, PINK1 modulator 5.3% and MCF10A rereplic 11.5%.
O=C(COC(=O)c1c2c(nc3ccccc13)/C(=C/c1ccco1)CC2)NC1CCCC1 was read as SW480 rerep 13µM*, IL-1B inflam inh -60.8*, ATXN2 expr inh 4.7%, PINK1 modulator 2.6% and MCF10A rereplic 7.31µM*.
O=C(c1ccc(COc2ccc(Cl)cc2)o1)N1CCN(Cc2ccc3c(c2)OCO3)CC1 was read as SW480 rerep 15.3%, S2 tox inconclusive, IL-1B inflam inh -75.9*, ATXN2 expr inh inconclusive and MCF10A rereplic inconclusive.
CN(C(=O)c1ccco1)c1nc(-c2ccc(F)cc2)cs1 was read as SW480 rerep 7.4%, S2 tox inactive, IL-1B inflam inh -17.0, ATXN2 expr inh 37.5%, PINK1 modulator 4.2% and MCF10A rereplic -0.8%.
O=C(CSc1nc2ccccc2[nH]1)Nc1ccc(F)cc1 was read as SW480 rerep -4.0%, S2 tox inactive, IL-1B inflam inh -26.0, ATXN2 expr inh -13.5%, PINK1 modulator 8.3% and MCF10A rereplic 19.1%.
For COc1cc(-c2nc3ccc(C)cn3c2Nc2ccc3c(c2)OCCO3)ccc1O the results were SW480 rerep 7.6%, S2 tox inconclusive, IL-1B inflam inh inconclusive, ATXN2 expr inh 12.6%, PINK1 modulator 1.8% and MCF10A rereplic 20.6µM*.
`CC(=O)N1CCN(c2ccc(NC(=O)c3ccc4c(c3)OCCO4)cc2)CC1` gave SW480 rerep 2.9%, S2 tox inactive, IL-1B inflam inh -10.8, ATXN2 expr inh 8.0% and MCF10A rereplic 5.8%.
For CC(CNC(=O)C1CCN(C(=O)N2CCOc3ccc(Cl)cc32)CC1)c1ccccc1 (centres undefined) the results were PINK1 modulator -1.0%.
`CC(=O)Nc1ccc(NC(=O)COc2ccc(-c3ccc(C#N)cc3)cc2)cc1` gave SW480 rerep 4.2%, S2 tox inconclusive, IL-1B inflam inh 1.6, ATXN2 expr inh -23.6%, PINK1 modulator 0.6% and MCF10A rereplic 3.8%.
`COc1ccccc1N1C(=O)c2ccc(C(=O)Nc3ccccc3O)cc2C1=O` gave SW480 rerep -13.3%, S2 tox inactive, IL-1B inflam inh 30.6, ATXN2 expr inh -3.7%, PINK1 modulator -0.1% and MCF10A rereplic -8.1%.
Cn1c(-c2ccccc2)c(C#Cc2ccc(N)cc2)c2ccccc21 was read as SW480 rerep 9.2µM*, S2 tox inactive, IL-1B inflam inh -4.0, ATXN2 expr inh -14.6%, PINK1 modulator 11.0% and MCF10A rereplic 11.6µM*.
Screening CS(=O)(=O)c1ccc(N)c(SSc2cc(S(C)(=O)=O)ccc2N)c1 returned SW480 rerep -4.2%, S2 tox inactive, IL-1B inflam inh -95.2*, ATXN2 expr inh 7.2%, PINK1 modulator -1.4% and MCF10A rereplic 3.66µM*.
For CCOc1ccc2[nH]c(=O)c(CN(Cc3ccco3)C(=O)c3ccc(Br)cc3)cc2c1 the results were SW480 rerep inconclusive, S2 tox inactive, IL-1B inflam inh 2.3, ATXN2 expr inh -7.0%, PINK1 modulator 2.6% and MCF10A rereplic 16.4µM*.
